G9a block: inhibitors of human histone lysine methyltransferase G9a; 350,000 tested, 8.8% active; Potency, µM (series often up to 102 µM), for the others: top-dose activity, negative = inhibition, most hits filed as inhibitors; Q96KQ7; G9a H3K9 monomethylation, AlphaScreen, 2 h; note: potency is the fitted concentration of half-maximal effect; % is set by controls: 0 for no effect and ±100 for the full control effect; nearly all actives have a fitted effect of over 75% in size
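Quantitative HTS format: methyltransferase activity on a biotin-tagged H3K9 peptide is measured by AlphaScreen, using a rabbit anti-monomethyl-H3K9 antibody with streptavidin donor and anti-IgG acceptor beads. Final levels are 20 nM enzyme, 500 nM peptide, 20 uM SAM; 2 h RT.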
BAZ2B block: inhibitors of human BAZ2B bromodomain | Potency, µM (highest dose often 114 µM), without a hit: at the highest dose activity change, negative = inhibition, most hits filed as inhibitors | AID 504333 | AlphaScreen BAZ2B-H3K14Ac peptide displacement | Q9UIF8 | 360,000 tested, 4.4% active; note: potency is the fitted concentration of half-maximal effect; % is set by controls: 0 for no effect and ±100 for the full control effect; nearly all actives have a fitted effect of over 60% in size
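AlphaScreen luminescence quantifies BAZ2B engagement of H3K14Ac peptide; the protein and biotinylated peptide are both at 50 nM final, buffer PBS pH 7.4 with 0.01% Tween-20, all steps at room temperature.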
CtBP-E1A inh: inhibitors of CtBP/E1A interaction | activity change, % (concentration not given with the values) | AID 651724 | 340,000 tested, 0.49% active | AlphaScreen GST-E1A/His-CtBP binding, 1536-well; stronger effect = lower value; in the data active = activity change below about -65%; inconclusive = mostly about -30% to -63%; note: % is set by controls: 0 for no effect and ±100 for the full control effect
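Homogeneous bead-based format: GST-tagged E1A captured on glutathione donor beads, His-tagged CtBP on nickel acceptor beads; compounds precede bead addition by 2 h at 37 °C.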
HP1b binding inh: blocks HP1-beta chromodomain binding to methylated histone tails. P83916. AlphaScreen HP1-beta / biotin-H3K9me3 peptide binding. Potency, µM (series often up to 114 µM), inactives show top-dose activity change, negative = inhibition, actives largely listed as inhibitors. 390,000 tested, 0.56% active; note: potency is the fitted concentration of half-maximal effect; nearly all actives have a fitted effect of over 70% in size
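AlphaScreen: HP1-beta (50 nM) preformed 30 min with biotin-H3(1-18)K9me3 peptide (50 nM) in PBS pH 7.4, 0.01% Tween-20. Compound added for 30 min at RT, then streptavidin donor/nickel chelate acceptor beads (10 ug/mL) for 30 min.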
JMJD2A Tudor: blocks the human JMJD2A Tudor domain; Potency, µM (highest dose often 114 µM), without a hit: at the highest dose activity change, negative = inhibition, most hits filed as inhibitors; AlphaScreen JMJD2A-Tudor / H3K4me3 peptide binding; O75164; 390,000 tested, 4.4% active; note: potency is the fitted concentration of half-maximal effect; % is set by controls: 0 for no effect and ±100 for the full control effect; nearly all actives have a fitted effect of over 50% in size
Six1-Eya2 inh: inhibitors of human Six1/Eya2 interaction. Q15475+O00167. AlphaScreen GST-Six1/His-Eya2 binding, biochemical; stronger effect = lower value. activity change, % (no concentration beside the values). 360,000 tested, 0.56% active. AID 651725; in the data active = activity change below about -65%; inconclusive = mostly about -30% to -63%; note: % is set by controls: 0 for no effect and ±100 for the full control effect
Target sequence (O00167 whole entry, looked up): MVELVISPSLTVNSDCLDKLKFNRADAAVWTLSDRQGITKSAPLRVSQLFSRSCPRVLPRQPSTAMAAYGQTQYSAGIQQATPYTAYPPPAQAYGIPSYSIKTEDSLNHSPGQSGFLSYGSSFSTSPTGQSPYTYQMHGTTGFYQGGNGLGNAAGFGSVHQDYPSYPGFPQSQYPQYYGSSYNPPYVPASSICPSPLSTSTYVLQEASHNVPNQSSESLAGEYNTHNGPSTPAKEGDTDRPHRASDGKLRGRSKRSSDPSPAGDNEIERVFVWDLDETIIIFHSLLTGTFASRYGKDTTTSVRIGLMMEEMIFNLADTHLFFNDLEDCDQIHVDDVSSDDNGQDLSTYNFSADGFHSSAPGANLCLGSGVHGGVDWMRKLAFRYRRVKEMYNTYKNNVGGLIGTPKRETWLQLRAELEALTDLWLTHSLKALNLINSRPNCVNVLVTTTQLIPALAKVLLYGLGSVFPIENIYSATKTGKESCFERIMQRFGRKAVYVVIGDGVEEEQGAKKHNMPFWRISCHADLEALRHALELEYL
Target sequence (Q15475 whole entry, looked up): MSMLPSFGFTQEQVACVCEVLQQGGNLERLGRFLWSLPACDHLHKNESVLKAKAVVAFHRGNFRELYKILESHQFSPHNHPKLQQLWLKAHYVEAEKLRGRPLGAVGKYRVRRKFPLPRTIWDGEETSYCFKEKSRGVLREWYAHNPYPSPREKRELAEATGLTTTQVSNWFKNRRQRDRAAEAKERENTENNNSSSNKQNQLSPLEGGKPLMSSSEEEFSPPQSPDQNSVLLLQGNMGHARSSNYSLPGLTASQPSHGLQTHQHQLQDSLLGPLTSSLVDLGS
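Six1/Eya2 binding was read as AlphaScreen signal after compounds were pinned into GST-Six1 plus His-tagged Eya2 (5X stock 250/500 nM) in pH 8.0 Tris/NaCl/TCEP buffer, beads added, then incubated 1 h, 37 C, dark.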
Active calls of the source: *; ? = inconclusive; · = no result shown; [ ] = remark or other dose. Hits are enriched below; roughly 10% of the tested compounds scored in any of these assays. Unless noted, calls come from the whole dose curve; as a rule, active = well fitted inhibition curve with a large enough effect; inconclusive = small, poorly fitted or top-dose-only effect; inactive = no such curve, though single readings can be large or run the other way.

SMILES	G9a block	BAZ2B block	CtBP-E1A inh	HP1b binding inh	JMJD2A Tudor	Six1-Eya2 inh
NC(=O)C[C@H](N)c1cn([C@@H](CC(N)=O)C(=O)N2CCNCC2)nn1	-15%[2.33 µM]	?	-14	-4%	79µM*	-8
C[C@@H]1O[C@@H](O[C@H]2[C@H](Oc3cc(O)c4c(c3)O[C@H](c3ccc(O)cc3)CC4=O)O[C@H](CO)[C@@H](O)[C@@H]2O)[C@H](O)[C@H](O)[C@H]1O	45µM*	-16%	4	56%	-10%	-2
CCOc1ccc(NC(=O)c2c(NCc3sccc3C)sc3c2CCCCC3)cc1	8.9µM*	-38%	·	-22%	?	·
Cc1ccc(-c2c3c(=O)n(C)c(=O)n(C)c3c3cnc4ccccc4n23)cc1	-27%[59 µM]	7%	·	21%	-3%	·
CCOC(=O)c1ccccc1NC(=O)c1sc2ncn(Cc3cccc(F)c3)c(=O)c2c1C	-24%[59 µM]	3%	·	31%	0%	·
CN(C)/C=N/c1sc2c(c1C#N)CCCC2	50µM*	?	23	13%	-32%	2
COC(=O)CSC1=NS(=O)(=O)c2ccccc21	1.4µM*	-21%	-3	-17%	16µM*	-4
Cc1c(C(N)=O)nnn1-c1ccc(Br)cc1	-30%[59 µM]	0%	·	51%	-2%	·
CCOc1ccc(C(C)=O)cc1COc1ccc(-c2nnco2)cc1	·	50µM*	-11	22%	-11%	4
CCn1c(C)cc(/C=C2\NC(=O)N(CC(=O)Nc3ccc(F)cc3)C2=O)c1C	·	?	-8	-5%	?	0
CCn1cc(C(=O)NCc2ccccn2)c(=O)c2cc(F)c(N3CCN(C)CC3)cc21	0.45µM*	-1%	3	23%	-10%	0
Cc1cc(C)cc(NS(=O)(=O)c2ccc(N3CCCCS3(=O)=O)cc2)c1	2%[59 µM]	-11%	·	28%	-12%	·
CCOC(=O)c1[nH]cnc1C(=O)Nc1ccc([N+](=O)[O-])cc1	79µM*	?	-7	14%	?	-10
Cc1ccc(C(=O)Nc2ccc(N3CCN(C)CC3)cc2)cc1C	71µM*	-37%	·	4%	-26%	0
Cn1cnc([N+](=O)[O-])c1SCC(=O)NN	7.1µM*	?	·	21%[57 µM]	-6%	-4
COc1ccc(-n2cc(-c3ccccc3)[nH]c2=S)c(OC)c1	?	?	-20	-1%	?	-17
N#CCC(=O)Nc1sc2c(c1C(N)=O)CCCC2	30%[59 µM]	-2%	-6	25%	-13%	-5
Cc1csc2nc(CCNS(=O)(=O)c3ccc(F)cc3)cn12	0%[59 µM]	3%	·	26%[57 µM]	-5%	·
CC(=O)c1cccc(NC(=O)CCS(=O)(=O)c2cccc3nsnc23)c1	10µM*	-4%	-8	-38%	-27%[57.1 µM]	0
CCOc1ccccc1NC(=O)c1cccc2ccccc12	67%	12%	1	96%	75%	0
COc1ccc(-c2csc(NC(=O)CN3C(=O)NC4(CCCC4)C3=O)n2)cc1OC	56µM*	-22%	-12	-2%	-21%	-4
CC1CCCCC1NC(=O)c1cccc(S(=O)(=O)N2CCN(C)CC2)c1 (stereo not drawn)	45µM*	-6%	1	7%	-19%	10
CCOC(=O)CCCCC(=O)c1[nH]c(=O)[nH]c1C[n+]1ccc(C)cc1	45µM*	?	·	23%	-15%	3
COc1cccc(-c2nc(S(=O)(=O)c3ccccc3)c(N3CCCCC3)o2)c1	?	-39%	·	?	-29%	·
O=C(c1cc([N+](=O)[O-])ccc1Cl)N1CCN(c2ccccc2)CC1	?	?	-3	-18%	-20%	-6
SMILES	G9a block	BAZ2B block	CtBP-E1A inh	HP1b binding inh	JMJD2A Tudor	Six1-Eya2 inh
CCCCOc1cccc(C2c3c(oc4ccccc4c3=O)C(=O)N2c2ccccn2)c1 (stereo not drawn)	4%[59 µM]	2%	·	19%	-16%	·
O=C(Nc1ccc(Cl)cc1)Nc1cccc(C(=O)O)c1	45%[0.501 µM]	-10%	-1	-1%	-5%	3
O=C(NNc1nc2c(F)cccc2s1)c1ccc(F)cc1	-42%	-1%	-6	29%	-17%	0
COc1cc2c(cc1OC)CN(CCOc1ccc(Br)cc1)CC2	-19%	-24%	·	24%	-25%	-15
Cc1occc1-c1nnc(SCc2cc(=O)n3cc(Br)ccc3n2)n1C	-25%[59 µM]	56µM*	-5	14%	?	-5
COc1cccc(C(=O)NC(c2ccccc2)C2CCCC2)c1 (stereo not drawn)	3%	1%	4	1%	22µM*	0
O=C(CSc1nnc(-c2cnccn2)n1Cc1ccco1)c1ccccc1	45µM*	-29%	-11	41%	-4%	-2
CCOC(=O)C1CCCN(Cc2ccc(OC)cc2OC)C1 (stereo not drawn)	-21%[59 µM]	-32%	-5	?	1.3µM*	11
Cc1nn(C)c(-c2n[nH]c(=S)n2Cc2ccco2)c1Cl	6.3µM*	-11%	-3	11%	22µM*	9
Cn1c(O)c(N=Nc2nc(-c3ccccc3)cs2)c2ccccc21	?	?	-8	-17%	?	-5
CCn1c(SCc2ccccc2F)nc(=O)c2c(C(=O)OC)cc(C3CC3)nc21	-27%[59 µM]	-7%	·	11%[57 µM]	-33%	·
CC(C)c1ccccc1NC(=O)CN1C(=O)c2cccc3cccc1c23	8%[59 µM]	7%	·	37%	22%	·
COc1ccc(O)c(C(=O)c2cc(SCC(=O)O)c3nc4sc5c(c4c(=O)n3c2)CCCC5)c1	-33%[12.7 µM]	22µM*	-16	25µM*	25µM*	-23
Cc1ccc(-n2nc3c(c2NC(=O)c2c(-c4ccccc4Cl)noc2C)CSC3)cc1	45µM*	0%	3	18%	-24%	-4
COCCNC(=O)CCC(=O)NNc1nc2ccccc2c2nc(-c3ccccc3)nn12	1%	5%	-17	24%	-14%	-67*
NC(=O)C1CCN(c2nc(-c3cccnc3)cs2)CC1	-4%[12.7 µM]	-3%	·	38%	79µM*	·
CS(=O)(=O)NCCc1csc2nc(-c3ccccc3)nn12	3%[59 µM]	5%	·	57%	0%	·
C/C=C\C=C/C(=O)Nc1cccc(C2=NOC3(C2)C[C@@H](C(N)=O)N(C(=O)COc2ccc(Cl)cc2)C3)c1 (stereo partly drawn)	?	?	-7	?	71µM*	-5
CC(C)n1c(O)c(N=NC(=O)c2ccccc2NS(=O)(=O)c2cccs2)c2ccccc21	-16%[59 µM]	?	·	-3%	14µM*	-86*
Cc1ccc(-c2nc3c4ccccc4[nH]c(=O)n3n2)cc1	-32%[59 µM]	2%	·	50%	-30%	·
COc1ccc(NC(=O)c2cc(C(C)=O)n3ccccc23)cc1	1%[59 µM]	-11%	·	25%	-7%	·

Bioassay records deposited in PubChem BioAssay by National Center for Advancing Translational Sciences (NCATS).
